# Results from ChEMBL document CHEMBL3988442, “University of Dundee, Small-Polar-MMV Screening Library” (2021).
# For some assays here: Measured potencies and affinities stand elsewhere.
# Legend:
# Design in all cases: scale not given: direction of the effect not stated beside the values
# [1] = target: Protein translocase subunit SecA (Escherichia coli (strain K12)) (UniProt P10408); assay: Assay to Identify E. coli SecA ATPase Inhibitors; format: functional; conditions: 30 µM
# [2] = target: T1, Ubiquitin-activating enzyme e1, putative (Leishmania donovani (strain BPK282A1)) (UniProt E9BSI1); assay: Leishmania donovani Ubiquitin Activating Enzyme (LdE1); format: functional; conditions: 30 µM
# T1 sequence (whole entry): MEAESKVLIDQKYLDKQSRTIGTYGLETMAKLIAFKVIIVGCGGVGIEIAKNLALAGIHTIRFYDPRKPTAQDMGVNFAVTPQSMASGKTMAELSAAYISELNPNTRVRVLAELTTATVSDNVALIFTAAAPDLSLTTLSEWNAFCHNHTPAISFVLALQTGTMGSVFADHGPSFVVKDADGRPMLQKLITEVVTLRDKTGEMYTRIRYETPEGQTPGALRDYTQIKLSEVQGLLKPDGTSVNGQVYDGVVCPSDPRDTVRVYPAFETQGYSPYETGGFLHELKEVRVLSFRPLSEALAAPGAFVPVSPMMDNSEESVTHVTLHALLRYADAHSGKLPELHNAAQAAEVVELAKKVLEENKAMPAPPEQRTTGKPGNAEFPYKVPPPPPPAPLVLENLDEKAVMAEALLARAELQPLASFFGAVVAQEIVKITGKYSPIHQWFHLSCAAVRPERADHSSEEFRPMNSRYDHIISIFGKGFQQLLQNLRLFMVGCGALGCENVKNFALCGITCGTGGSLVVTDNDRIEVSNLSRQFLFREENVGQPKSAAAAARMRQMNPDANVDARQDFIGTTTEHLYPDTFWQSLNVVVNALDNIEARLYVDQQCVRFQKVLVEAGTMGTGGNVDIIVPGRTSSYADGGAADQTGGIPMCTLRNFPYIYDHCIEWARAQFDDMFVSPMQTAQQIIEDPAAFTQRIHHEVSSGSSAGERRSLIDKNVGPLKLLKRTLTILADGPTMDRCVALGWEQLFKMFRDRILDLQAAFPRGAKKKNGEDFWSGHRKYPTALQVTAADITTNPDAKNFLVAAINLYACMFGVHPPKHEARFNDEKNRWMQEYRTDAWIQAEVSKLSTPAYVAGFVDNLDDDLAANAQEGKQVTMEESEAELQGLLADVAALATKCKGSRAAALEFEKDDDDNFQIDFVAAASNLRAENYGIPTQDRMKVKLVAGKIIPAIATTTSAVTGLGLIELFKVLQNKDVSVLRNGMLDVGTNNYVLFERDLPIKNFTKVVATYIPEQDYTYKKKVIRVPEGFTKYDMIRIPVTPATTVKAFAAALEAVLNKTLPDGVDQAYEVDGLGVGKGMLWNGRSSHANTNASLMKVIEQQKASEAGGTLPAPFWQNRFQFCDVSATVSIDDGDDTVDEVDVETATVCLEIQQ
# [3] = target: AMP-activated protein kinase, AMPK (Homo sapiens) (UniProt P54646+O43741+P54619+Q9UGJ0+Q9Y478+Q13131+Q9UGI9); assay: AMP-dependent Kinase enzyme assay. An in vitro enzyme assay that detects ADP turnover that is directly proportional to AMPK activity. This uses naive AMPK that is activated during the assay with MK-8722; format: functional; conditions: 30 µM
# [4] = target: Sialic acid-binding Ig-like lectin 9 (Homo sapiens) (UniProt Q9Y336); assay: Hs-Siglec9 ALPHAscreen SOP 20170721; conditions: 10 µM
# Trypanosoma cruzi = assay: Trypanosoma cruzi phosphomannomutase and mannose-1-phosphate guanylyltransferase assay; format: functional; conditions: 10 µM
# [5] = target: T2, Arginase-2, mitochondrial (Homo sapiens) (UniProt P78540); assay: in vitro enzyme assay to detect the production of urea directly proportional to the activity of Arginase II; format: functional; conditions: 33.3 µM; note: in the data most compounds retested in dose-response had high values
# T2 sequence (whole entry): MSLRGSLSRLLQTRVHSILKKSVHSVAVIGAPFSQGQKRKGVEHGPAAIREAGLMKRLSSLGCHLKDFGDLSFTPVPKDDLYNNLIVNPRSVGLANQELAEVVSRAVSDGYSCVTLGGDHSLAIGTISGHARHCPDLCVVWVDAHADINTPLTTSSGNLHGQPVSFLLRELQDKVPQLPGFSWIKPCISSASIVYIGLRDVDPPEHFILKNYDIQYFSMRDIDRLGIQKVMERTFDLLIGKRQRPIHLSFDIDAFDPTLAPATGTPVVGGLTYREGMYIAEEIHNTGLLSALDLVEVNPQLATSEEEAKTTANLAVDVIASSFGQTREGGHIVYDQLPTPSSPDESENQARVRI
# [6] = target: T3, Proteasome subunit beta (Trypanosoma cruzi) (UniProt O96673); assay: Trypanosoma cruzi proteasome chymotrypsin-like activity (TcProtChymo) assay.; note: in the data most compounds retested in dose-response had high values; format: functional; conditions: 9.37 µM
# T3 sequence (whole entry): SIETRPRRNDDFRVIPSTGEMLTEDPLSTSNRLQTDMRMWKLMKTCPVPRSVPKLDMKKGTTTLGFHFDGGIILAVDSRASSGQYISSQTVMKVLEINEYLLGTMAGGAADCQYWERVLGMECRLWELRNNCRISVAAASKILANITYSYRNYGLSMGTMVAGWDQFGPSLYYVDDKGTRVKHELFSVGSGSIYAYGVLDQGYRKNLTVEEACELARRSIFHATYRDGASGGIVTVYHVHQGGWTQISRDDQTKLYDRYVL
# Homo sapiens = species on record: Homo sapiens; assay: To identify inhibition of the IFN signalling (Jak-Stat) pathway via expression of an eGFP reporter gene under the control of an IFN-stimulated response element (ISRE) containing MxA promoter.; format: functional; conditions: 30 µM
# [7] = target: T4, Tyrosyl-tRNA synthetase, putative (Trypanosoma cruzi (strain CL Brener)) (UniProt Q4DSP6); assay: Trypanosoma cruzi tyrosyl tRNA synthetase (TcYRS) _High Tyrosine SOP; format: functional; conditions: 30 µM; note: in the data most compounds retested in dose-response had high values
# T4 sequence (whole entry): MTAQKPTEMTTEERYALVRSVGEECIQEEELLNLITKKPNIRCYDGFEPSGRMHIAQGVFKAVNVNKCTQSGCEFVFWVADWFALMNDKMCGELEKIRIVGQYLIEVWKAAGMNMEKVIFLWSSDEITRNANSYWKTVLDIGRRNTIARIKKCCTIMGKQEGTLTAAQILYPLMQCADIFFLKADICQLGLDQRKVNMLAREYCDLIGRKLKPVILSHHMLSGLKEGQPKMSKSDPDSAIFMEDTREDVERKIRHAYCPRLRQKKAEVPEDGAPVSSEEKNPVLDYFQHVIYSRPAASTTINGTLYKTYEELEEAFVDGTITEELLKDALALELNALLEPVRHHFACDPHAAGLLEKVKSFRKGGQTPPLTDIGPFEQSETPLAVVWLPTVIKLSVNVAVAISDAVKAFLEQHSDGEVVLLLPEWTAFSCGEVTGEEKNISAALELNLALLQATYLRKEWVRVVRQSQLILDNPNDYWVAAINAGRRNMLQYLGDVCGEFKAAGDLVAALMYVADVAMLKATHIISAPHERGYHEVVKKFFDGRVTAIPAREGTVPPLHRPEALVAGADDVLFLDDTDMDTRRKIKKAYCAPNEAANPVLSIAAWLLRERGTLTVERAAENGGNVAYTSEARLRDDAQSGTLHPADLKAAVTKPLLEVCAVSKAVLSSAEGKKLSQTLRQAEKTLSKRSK
# [8] = target: T4, Tyrosyl-tRNA synthetase, putative (Trypanosoma cruzi (strain CL Brener)); assay: Trypanosoma cruzi tyrosyl tRNA synthetase (TcYRS) SOP; format: functional; conditions: 30 µM
# [9] = target: Chromo domain-containing protein 1 (Saccharomyces cerevisiae (strain ATCC 204508 / S288c) (Baker's yeast)) (UniProt P32657); assay: ScCHD-1 Enzyme Inhibition Assay; format: functional; conditions: 30 µM; note: in the data most compounds retested in dose-response had high values
# Sequence of Chromo domain-containing protein 1 (Saccharomyces cerevisiae (strain ATCC 204508 / S288c) (Baker's yeast)) (P32657 whole entry, the tested form may be a part): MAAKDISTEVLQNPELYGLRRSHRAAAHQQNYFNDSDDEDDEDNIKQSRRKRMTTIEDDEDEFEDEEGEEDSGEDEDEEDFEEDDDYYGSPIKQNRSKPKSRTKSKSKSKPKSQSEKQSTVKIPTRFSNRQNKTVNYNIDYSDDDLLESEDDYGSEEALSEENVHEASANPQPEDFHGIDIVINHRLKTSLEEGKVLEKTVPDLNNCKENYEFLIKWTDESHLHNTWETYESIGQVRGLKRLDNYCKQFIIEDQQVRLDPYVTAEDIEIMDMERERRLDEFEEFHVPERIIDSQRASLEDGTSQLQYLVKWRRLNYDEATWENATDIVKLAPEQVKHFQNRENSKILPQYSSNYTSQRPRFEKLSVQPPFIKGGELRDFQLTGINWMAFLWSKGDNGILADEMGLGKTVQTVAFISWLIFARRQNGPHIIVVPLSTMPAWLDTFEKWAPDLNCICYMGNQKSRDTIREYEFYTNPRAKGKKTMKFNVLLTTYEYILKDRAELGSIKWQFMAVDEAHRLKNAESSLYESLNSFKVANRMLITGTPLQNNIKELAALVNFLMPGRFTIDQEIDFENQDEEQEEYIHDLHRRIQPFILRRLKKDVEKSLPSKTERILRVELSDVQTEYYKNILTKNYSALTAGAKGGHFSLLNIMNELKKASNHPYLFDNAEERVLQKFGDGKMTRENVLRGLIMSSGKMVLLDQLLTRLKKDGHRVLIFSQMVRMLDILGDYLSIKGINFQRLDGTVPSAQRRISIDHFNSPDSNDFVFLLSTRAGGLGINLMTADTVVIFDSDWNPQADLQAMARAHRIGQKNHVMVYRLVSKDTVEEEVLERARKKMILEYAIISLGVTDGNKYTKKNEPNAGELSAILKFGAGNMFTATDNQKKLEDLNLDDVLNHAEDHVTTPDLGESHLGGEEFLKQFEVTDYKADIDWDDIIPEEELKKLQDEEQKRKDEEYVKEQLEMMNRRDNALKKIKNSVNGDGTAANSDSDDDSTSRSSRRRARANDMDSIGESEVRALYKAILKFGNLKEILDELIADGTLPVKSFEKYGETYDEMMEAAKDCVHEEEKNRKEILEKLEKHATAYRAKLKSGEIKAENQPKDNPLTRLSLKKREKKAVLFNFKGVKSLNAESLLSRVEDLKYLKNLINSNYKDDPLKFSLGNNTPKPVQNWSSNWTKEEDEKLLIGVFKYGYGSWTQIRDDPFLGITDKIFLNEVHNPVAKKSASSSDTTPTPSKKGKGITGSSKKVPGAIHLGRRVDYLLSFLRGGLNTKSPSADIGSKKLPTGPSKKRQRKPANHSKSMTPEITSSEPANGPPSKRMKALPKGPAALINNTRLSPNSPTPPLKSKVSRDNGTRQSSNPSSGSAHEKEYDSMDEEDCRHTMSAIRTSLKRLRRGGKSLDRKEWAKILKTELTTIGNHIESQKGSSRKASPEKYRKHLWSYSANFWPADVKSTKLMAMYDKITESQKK
# Sequence of Sialic acid-binding Ig-like lectin 9 (Homo sapiens) (Q9Y336 whole entry): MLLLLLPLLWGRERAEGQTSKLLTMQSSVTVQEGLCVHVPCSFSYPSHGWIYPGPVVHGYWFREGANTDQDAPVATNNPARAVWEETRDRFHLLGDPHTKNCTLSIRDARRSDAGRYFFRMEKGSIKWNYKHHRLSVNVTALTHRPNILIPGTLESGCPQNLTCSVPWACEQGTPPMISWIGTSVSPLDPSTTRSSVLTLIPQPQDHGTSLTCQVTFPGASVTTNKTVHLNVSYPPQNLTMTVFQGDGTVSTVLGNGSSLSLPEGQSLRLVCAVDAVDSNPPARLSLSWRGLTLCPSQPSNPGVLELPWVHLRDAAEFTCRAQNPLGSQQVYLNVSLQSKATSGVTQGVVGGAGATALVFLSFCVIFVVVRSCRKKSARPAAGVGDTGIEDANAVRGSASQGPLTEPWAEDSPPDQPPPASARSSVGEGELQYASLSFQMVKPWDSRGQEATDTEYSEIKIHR
# Sequence of Protein translocase subunit SecA (Escherichia coli (strain K12)) (P10408 whole entry): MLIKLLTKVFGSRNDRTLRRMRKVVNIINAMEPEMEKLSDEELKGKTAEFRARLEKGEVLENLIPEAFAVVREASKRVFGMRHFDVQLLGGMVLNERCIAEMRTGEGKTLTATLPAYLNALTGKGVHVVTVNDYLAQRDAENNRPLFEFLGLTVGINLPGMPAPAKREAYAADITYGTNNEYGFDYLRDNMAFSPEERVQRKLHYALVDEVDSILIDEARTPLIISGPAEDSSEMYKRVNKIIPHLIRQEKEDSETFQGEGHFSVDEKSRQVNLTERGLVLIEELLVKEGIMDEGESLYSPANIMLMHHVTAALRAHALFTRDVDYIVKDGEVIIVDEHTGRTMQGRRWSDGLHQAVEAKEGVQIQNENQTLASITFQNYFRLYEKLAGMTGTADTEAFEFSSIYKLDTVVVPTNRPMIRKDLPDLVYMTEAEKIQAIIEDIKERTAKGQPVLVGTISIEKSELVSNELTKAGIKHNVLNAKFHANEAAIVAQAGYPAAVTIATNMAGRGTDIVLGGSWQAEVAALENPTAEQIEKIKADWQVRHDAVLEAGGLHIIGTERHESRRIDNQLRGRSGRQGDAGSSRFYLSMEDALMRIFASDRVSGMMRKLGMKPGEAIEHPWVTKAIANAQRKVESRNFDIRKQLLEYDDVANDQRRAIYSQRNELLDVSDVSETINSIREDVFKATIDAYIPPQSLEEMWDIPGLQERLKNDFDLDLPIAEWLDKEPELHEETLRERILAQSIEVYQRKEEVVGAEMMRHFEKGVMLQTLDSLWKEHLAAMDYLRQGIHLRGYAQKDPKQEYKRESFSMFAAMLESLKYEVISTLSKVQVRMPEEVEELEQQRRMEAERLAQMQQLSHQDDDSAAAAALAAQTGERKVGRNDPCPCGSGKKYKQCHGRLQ
SMILES,Percent Effect [1],Percent Effect [2],Percent Effect [3],Percent Effect [4],Percent Effect (Trypanosoma cruzi),Percent Effect [5],Percent Effect [6],Percent Effect (Homo sapiens),Percent Effect [7],Percent Effect [8],Percent Effect [9]
O=C(NC1=NCCCN1c1ccc(Cl)cc1)c1cccc(Cl)c1,-4.08%,-5.2%,0.353%,-0.0638%,-6.39%,1.38%,15.1%,3.87%,-5.38%,-8.64%,0.69%
CSCC(CCO)NC(=O)Nc1cc(C)ccc1C (configuration not stated),-3.37%,2.74%,0.417%,-7.14%,-7.83%,4.09%,15.3%,5.34%,1.07%,5%,-3.27%
CN(CCC(F)(F)F)C(=O)C1CCCN1C(=O)OC(C)(C)C (configuration not stated),-3.42%,2.74%,0.924%,-4.88%,2.15%,2.27%,-2.31%,-3.94%,3.23%,2.5%,-0.543%
CN(C)C(=O)N1CCC2(CCCN(Cc3cnn(C)c3)C2)C1 (configuration not stated),-3.04%,0%,12%,1.42%,-2.83%,0.955%,19%,-3.73%,1.08%,5.13%,-0.435%
O=C1C(NS(=O)(=O)c2cc(F)cc(F)c2)CCN1Cc1ccccc1 (configuration not stated),-4.38%,12.7%,-1.14%,-3.2%,6.52%,1.52%,13.7%,0.58%,6.4%,1.27%,-7.02%
Cc1nc(CNCc2c(C)nn(C)c2N2CCOCC2)cs1,-2.88%,7.89%,-0.222%,9.92%,3.95%,2.68%,5.68%,-6.91%,4.41%,-4.88%,-3.53%
CS(=O)(=O)NCC1CCCN(C(=O)Nc2cccnc2N2CCCC2)C1 (configuration not stated),-5.11%,13.2%,-26.3%,-7.09%,-6.33%,2.37%,16.4%,-14.6%,2.13%,5.2%,-7%
OC(CN1CCN(Cc2ccc(F)c(F)c2)CC1)C1CC1 (configuration not stated),-3.08%,8.22%,2.45%,0.902%,5.68%,-1.82%,8.16%,13.1%,6.45%,20%,-6.1%
Cc1cc(N(C)Cc2cc(C)on2)n2nc(C)c(C)c2n1,1.74%,4.17%,-0.739%,-6.39%,-6.71%,1.32%,11.4%,10.3%,2.1%,7.69%,-5.04%
CCCc1nc(CN2CCN(CC(O)c3ccccc3)CC2)no1 (configuration not stated),-2.75%,11.4%,-0.305%,1.98%,-1.54%,4.09%,8.23%,7.59%,5.21%,-2.53%,-26.1%
CN1CCOC(CNCc2nc(-c3ccccc3)cs2)C1 (configuration not stated),-3.28%,-12.7%,-8.45%,1.64%,5.95%,-1.9%,1.39%,-25.8%,1.48%,1.27%,4.02%
Cc1cc(F)cc(S(=O)(=O)NCCCN2CCC(O)CC2)c1,1.42%,15.6%,0.172%,0.431%,-0.688%,5.52%,14.6%,10.8%,7.53%,23.5%,1.36%
COc1ccccc1C(=O)NC(C)CC(=O)O (configuration not stated),-6.61%,11.4%,1.36%,-1.14%,1.74%,1.07%,2.92%,12.6%,5.21%,15.2%,-12.9%
COCCO[C@@H]1CCN(Cc2csc(C)n2)[C@H]1Cc1ccccc1,-2.84%,-5.41%,-0.151%,-7.92%,-3.03%,-1.24%,-1.29%,8.8%,1.07%,-1.24%,-1.36%
Cc1c(I)cccc1C(=O)NCC1(CO)CC1,-4.35%,13.5%,-3.32%,13.5%,7.14%,0.952%,1.38%,-9.36%,0.529%,14.6%,-4.29%
CN1CCC(Oc2ccc(NC(=O)c3ccccc3Br)cc2)CC1,-0.903%,-2.6%,0.999%,7.1%,6%,-4.14%,10.8%,7.69%,1.07%,3.7%,-4.57%
CN(C)C(=O)NC1COC2(CCN(Cc3nccn3C)CC2)C1 (configuration not stated),0.893%,5.2%,-3.63%,0.435%,-7.2%,5.81%,11.3%,-0.051%,5.29%,6.41%,0.228%
CN1C(=O)CC(C(=O)O)C12CCN(Cc1ccc(F)cc1Cl)CC2 (configuration not stated),-3.75%,2.67%,-7.2%,5.97%,3.41%,-0.521%,16%,15.5%,8.2%,13.6%,-3.62%
c1csc(-c2nc(CN3CCOC(Cn4cncn4)C3)co2)c1 (configuration not stated),-2.48%,10.8%,-9.47%,-3.91%,-0.0943%,-6.01%,20.4%,9.28%,9.36%,18.5%,-5.77%
O=S(=O)(NCC1CCN(c2ccccn2)CC1)c1ccccc1F,-1.81%,23.4%,0.655%,-16.3%,3.25%,-5.81%,12%,14.5%,2.12%,14.1%,-12.6%
CC(=O)N1CCCN(C(=O)NCCc2cc(Cl)cc(Cl)c2)CC1,-3.3%,-8.86%,10.6%,0.0308%,-2.77%,7.1%,1.54%,13.1%,0%,2.53%,-17.6%
O=C1CCCN1CC1CN(C(=O)CC2CCCC2)Cc2nccn2C1 (configuration not stated),-4.26%,7.79%,4.17%,6.88%,-1.08%,0.645%,11.7%,-6.04%,4.23%,11.5%,-9.36%
